# Sampled rows, rich in hits. Any-hit rate of the full collection: about 7%.
# ADAM10 inh – human ADAM10 inhibitors, primary screen, biochemical, QFRET, HTS | Disintegrin and metalloproteinase domain-containing protein 10 (Homo sapiens), O14672 | recombinant ADAM10, EDANS/DABCYL FRET peptide cleavage, 3 h | actives 0.62% (n = 370,000) | inhibition, % at 7 µM;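 active means inhibition above a per-campaign cutoff equal to the mean of compounds falling between control-based bounds plus 3 SD, cut at about 20% in these data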;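 further: 0% = DMSO wells while the 100% control is not disclosed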
# rCAG RNA binder – binders of r(CAG) RNA repeats, primary screen, biochemical, fluorescence; r(CAG) RNA repeat, TO-PRO-1 dye displacement fluorescence; inhibition, % at 3 µM; actives 1.3% (n = 370,000); AID 651821, 2012;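 active means inhibition above the plate cutoff, the mean of all test compounds on that plate plus 3 SD, cut at about 35% in these data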;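 further: 0% = DMSO alone and 100% = 100 µM mitoxantrone as full dye displacement; higher means more dye released from RNA so lower well fluorescence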
# NR3A LBD binder – binders of NR3A ligand-binding domain, primary screen, biophysical, differential scanning fluorimetry, uHTS; Glutamate receptor ionotropic, NMDA 3A (GRIN3A) ligand-binding domain; NR3A LBD differential scanning fluorimetry, Tm shift; 0% = protein alone, 100% = glycine-bound protein; Tm shift relative to glycine control, % at 25 µM; actives 2.5% (n = 340,000); AID 1259313, 2017;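 active means melting temperature shift of at least 10% of the positive control shift, at one fixed dose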
# KLK7 zymogen act – proKLK7 zymogen activators, primary screen, biochemical, fluorescence intensity; Kallikrein-7 (Homo sapiens), P49862; purified proKLK7, EDANS-DABCYL substrate fluorescence; 100% is mature enzyme control, 0% vehicle; activation, % at 7 µM; actives 0.9% (n = 370,000);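 active means activation above the mean of all tested compounds plus 3 SD, computed per campaign excluding outliers beyond control limits, cut at about 13% in these data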
# Target sequence (P49862 whole entry, looked up): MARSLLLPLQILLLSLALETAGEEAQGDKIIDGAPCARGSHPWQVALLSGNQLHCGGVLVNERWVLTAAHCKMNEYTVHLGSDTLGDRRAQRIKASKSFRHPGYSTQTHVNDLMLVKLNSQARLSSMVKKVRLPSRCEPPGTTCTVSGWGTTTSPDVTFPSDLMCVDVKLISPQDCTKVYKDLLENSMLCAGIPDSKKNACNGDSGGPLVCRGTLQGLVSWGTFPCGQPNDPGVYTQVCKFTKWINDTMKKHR
# AHR act – AHR activators, primary screen, cell-based, luminescence, luciferase reporter, human. Aryl hydrocarbon receptor (Homo sapiens), P35869. AHR-responsive luciferase reporter cells. activation, % at 5 µM. actives 2.5% (n = 320,000). AID 2796, 2010; in the data active means activation above about 47%;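 further: 0% = vehicle wells and 100% = reference agonist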
# ADAM17 inh – ADAM17 inhibitors, primary screen, biochemical, QFRET; Disintegrin and metalloproteinase domain-containing protein 17 (Homo sapiens), P78536; recombinant ADAM17, EDANS/DABCYL FRET peptide cleavage; inhibition, % at 6.95 µM; actives 0.83% (n = 370,000);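 active means inhibition above the mean of compounds lying between control limits plus 3 SD, set per campaign, cut at about 8.5% in these data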;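 further: 0% = DMSO-only wells as the low control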
# Active calls of the source: *; i = inactive; . = no result given.
SMILES,ADAM10 inh,rCAG RNA binder,NR3A LBD binder,KLK7 zymogen act,AHR act,ADAM17 inh
COc1ccc(S[C@]2(C(=O)N3CCCC3)CC(=O)N(C(=O)Nc3ccc(C)c(Cl)c3)[C@@H]2c2ccc(OC)cc2)cc1,-5.2,8.2,.,-0.2,.,0.4
CC(/C=N/NC(=O)c1cc(-c2cccs2)[nH]n1)=C\c1ccccc1,-1.1,11.4,10.6*,-0.4,35.4,0.8
O=C(COc1ccc(Br)cc1)Nc1ccc(C(=O)Nc2ccccc2C(=O)O)cc1,1.5,20.5,10.6*,0.3,6.6,2.5
Cc1cc2nc(-c3cccnc3SCC(=O)NCc3ccco3)[nH]c2cc1C,i,11.9,-1.4,12.1,64.4*,-193.4
CC(c1c[nH]c2ccccc12)c1cn(C)c2ccccc12 (stereo not given),0.5,4.7,.,0.3,.,0.1
Cc1ccc(S(=O)(=O)N2CCCC2C(=O)N2CCc3ccccc3C2)cc1 (stereo not given),4.4,3.8,.,-0.4,.,2.3
CC(C)c1ccc(C(=O)NN2C(=O)C3CCCCC3C2=O)cc1 (stereo not given),-0.1,0.1,24.6*,-0.4,7.6,2.8
COc1ccc(-c2csc(NC(=O)CSc3nc(C)nc4sc(C(=O)O)c(C)c34)n2)cc1,5.0,42.5*,-2.6,0.4,-0.2,1.4
Cc1cc(O)cc(=O)n1-c1cccc([N+](=O)[O-])c1,-4.9,1.9,.,-0.2,.,-5.4
COc1ccccc1OCCNC(=O)C1CC(=O)N(c2ccc3c(c2)OCCO3)C1 (stereo not given),-6.7,-5.4,1.8,-0.2,7.7,-0.7
CC(/C=N/NC(=O)c1nnn(-c2nonc2N)c1C(C)C)=C\c1ccccc1,16.5,-1.4,27.4*,0.3,-2.9,4.2
Cc1cc(C(=O)N/N=C/c2cccc([N+](=O)[O-])c2)c(C)o1,6.2,5.5,-1.7,0.0,72.3*,3.0
Cc1ccccc1C(=O)NC(=S)Nc1ccc(Cc2ccncc2)cc1,5.6,0.5,0.3,-0.5,-5.5,3.1
Fc1ccc2nc(Nc3nc4c(F)cccc4s3)sc2c1,-54.5,21.4,23.2*,1.7,61.5*,-22.2
O=C(CNc1cccc(C(F)(F)F)c1)N/N=C/c1cccc(Br)c1,8.0,1.6,28.6*,-0.4,101.1*,3.1
O=C(O)CSC1CC(=O)N(c2ccc(Cl)cc2)C1=O (stereo not given),-3.8,2.5,-1.2,-0.1,5.8,-1.6
CC(=O)C1=C(O)C(=O)N(CCc2ccccc2)C1c1ccccc1[N+](=O)[O-] (stereo not given),-7.2,1.6,-1.9,0.1,49.2*,2.0
O=C(Nc1ccccc1O)c1ccc(NS(=O)(=O)c2cccc3cccnc23)cc1,4.8,17.4,19.7*,0.1,14.0,4.0
CCOC(=O)CC[C@@H]1CC[C@]2(CCCN(C(=O)c3ccccc3)C2)O1,0.6,-0.3,.,-0.1,.,-0.7
CCn1c(CNc2ccc(F)cc2)nnc1SCC#N,0.9,2.0,-5.6,0.1,21.5,-0.4
C=CCN=C1NC(c2ccc(C(F)(F)F)cc2)C(C(=O)OC)=C(C)N1C (stereo not given),-8.2,5.3,.,0.6,.,-5.3
COc1ccc(CCNC(=O)CSc2ccc(-c3cccs3)nn2)cc1,-13.0,-4.8,29.2*,0.0,0.1,-4.8
O=C(OCCc1cc2ccccc2c(=O)o1)c1ccco1,-7.9,-1.3,0.6,0.2,1.3,-2.5
O=C(COC(=O)c1cccc(S(=O)(=O)NCc2ccccc2)c1)NC1CC1,0.9,0.4,1.4,-0.3,0.2,0.6
Cc1c(Cl)cccc1NC(=O)CC1Sc2ccccc2NC1=O (stereo not given),5.3,-1.0,10.3*,-0.1,1.4,2.5
SMILES,ADAM10 inh,rCAG RNA binder,NR3A LBD binder,KLK7 zymogen act,AHR act,ADAM17 inh
OC(c1ccc(F)c(F)c1)c1ncc(-c2ccc(Cl)cc2)[nH]1 (stereo not given),7.2,1.3,.,0.0,.,0.4
Fc1ccc(-c2n[nH]c(=S)n2Cc2ccccc2)cc1,.,.,-0.1,.,-0.4,.
Oc1ccc(/C=N/N2CCN(C3c4ccccc4-c4ccccc43)CC2)cc1,-2.9,-1.8,5.0,0.0,-1.1,-0.5
Cc1cccc(NC(=O)c2cc(S(=O)(=O)N3CCCCC3)c[nH]2)c1,-12.0,4.2,.,-0.6,.,-4.2
NC(=O)CCn1c(C(=O)c2cc(Cl)c(N)c(Cl)c2)c2ccccc2[n+]1[O-],2.3,1.0,0.2,0.7,76.3*,0.6
Cc1ccc(/C=C2\SC(=S)N(CCCC(=O)NNC(=O)c3ccccc3O)C2=O)cc1,5.5,2.1,-3.0,-0.8,-7.4,-0.5
COc1cc(N=Nc2ccc(C)cc2S(N)(=O)=O)c(C)cc1N,2.0,9.2,-2.4,-0.8,.,8.5
CCOc1ccc(N2C(=O)CC(N3CCC(NC(=O)Nc4ccccc4)CC3)C2=O)cc1 (stereo not given),12.2,-4.3,13.6*,-0.3,-1.3,-0.7
COc1cc2ccccc2cc1C(=O)Nc1ccccc1Cl,4.6,17.9,8.1,-0.2,52.9*,-1.8
C=CCCC[C@H]1OC(=O)[C@H](C)NC(=O)[C@H](C(C)C)NC(=O)[C@@H]2CCCN2C(=O)[C@H](Cc2ccccc2)OC(=O)[C@@H](C(C)C)N(C)C(=O)[C@H](C(C)C)NC(=O)C1(C)C,8.7,9.3,.,0.8,.,-2.2
Cc1ncc(CO)c(/C=N/NC(=S)Nc2ccc(Cl)c(Cl)c2)c1O,i,24.0,23.0*,-46.1,25.4,-207.0
CCNC(=S)Nc1cc2oc3ccccc3c2cc1OC,-119.9,9.8,7.3,-0.4,70.1*,-40.1
COc1ccc2c(c1)c[n+](C)c1c3cc(OC)c(OC)cc3ccc21,-26.6,18.1,.,-1.5,.,-6.2
Cc1ccc(-c2nc3ccccc3c(=O)n2NC(=O)c2cccs2)cc1,3.2,3.7,1.9,-0.2,51.7*,1.1
O=C(/C=C/c1ccc(N2CCC(c3ccccc3)=N2)cc1)c1ccccc1,-2.5,1.9,29.6*,-1.2,5.6,-5.5
CCc1nnc(NC(=O)c2cccnc2SC)s1,1.4,0.6,-0.8,-0.1,50.5*,0.3
COc1ccc(NC(=O)c2cc(-c3ccc(F)cc3OC)n[nH]2)c(C)c1,-3.4,1.8,.,0.2,.,-3.4
CC(NC(=O)c1cccc(S(=O)(=O)N2CCN(C)CC2)c1)c1ccc(Cl)cc1Cl (stereo not given),3.3,-0.3,3.0,-0.5,-0.1,-1.4
Cc1ncc(CO)c(/C=N/NC(=S)Nc2cccc(Cl)c2)c1O,.,.,27.5*,.,54.5*,.
